In the library only some 5.2% were active in any assay of this set; here they are far more common.
APOBEC3G inh: APOBEC3G DNA deaminase inhibitors, primary screen, biochemical, fluorescence, single-stranded DNA substrate, uHTS; 0.28% of 330,000 active; AID 493012, 2011; inhibition, % at 20 µM; DNA dC->dU-editing enzyme APOBEC-3G (Homo sapiens), Q9HC16; recombinant A3G, ssDNA deamination FAM/TAMRA fluorescence;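 active = inhibition of at least 40% at 20 µM, with no more than 30% in the related APOBEC3A deaminase screen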
Target sequence (Q9HC16 whole entry, looked up): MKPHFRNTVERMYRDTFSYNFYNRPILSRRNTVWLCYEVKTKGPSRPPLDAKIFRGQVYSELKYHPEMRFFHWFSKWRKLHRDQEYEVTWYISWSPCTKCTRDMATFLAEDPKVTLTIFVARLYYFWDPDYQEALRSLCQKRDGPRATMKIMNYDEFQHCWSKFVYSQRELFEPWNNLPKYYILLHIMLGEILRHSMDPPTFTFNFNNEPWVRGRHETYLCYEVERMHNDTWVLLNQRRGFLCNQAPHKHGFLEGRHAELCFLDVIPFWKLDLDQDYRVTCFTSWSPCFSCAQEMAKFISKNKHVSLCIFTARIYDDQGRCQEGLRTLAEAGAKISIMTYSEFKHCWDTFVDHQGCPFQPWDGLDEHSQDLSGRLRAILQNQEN
CR mimetic SO: reduction of superoxide in aged yeast, primary screen, HTS. S. cerevisiae aged cells, superoxide DHE fluorescence; hits give low values. superoxide response (% of plate mean), % at 10 µM. 0.18% of 330,000 active. AID 2690, 2010;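 active = superoxide response under a set limit, about three screen SD below normal, cut at about 65% in these data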;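 also: yeast aged for seven days with compound at 30 °C before DHE staining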
ALR inh: inhibitors of human ALR sulfhydryl oxidase, primary screen, biochemical, H2O2 detection, HRP-luminol luminescence, single point; 3.8% of 290,000 active; FAD-linked sulfhydryl oxidase ALR (Homo sapiens), P55789; purified ALR, DTT oxidation; inhibition, % (concentration not given with the values); AID 485317, 2010;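 active = mean replicate inhibition above about 79%, with every replicate also reaching it, limit read from the data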
Target sequence (P55789 whole entry, looked up): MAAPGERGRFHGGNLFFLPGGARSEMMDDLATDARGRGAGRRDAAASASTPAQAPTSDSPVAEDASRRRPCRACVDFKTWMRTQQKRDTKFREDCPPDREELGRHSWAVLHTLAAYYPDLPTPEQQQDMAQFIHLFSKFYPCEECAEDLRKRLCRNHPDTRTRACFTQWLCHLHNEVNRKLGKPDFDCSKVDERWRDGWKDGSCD
NRP1-CendR mod: modulators of CendR peptide binding to NRP-1, primary screen, biochemical, fluorescence polarization, uHTS | inhibition, % at 25 µM | 0.85% of 360,000 active | AID 602438, 2012 | FAM-RPARPAR peptide binding to NRP-1;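 active = inhibition or corrected inhibition above about 18%, plus a signal ratio from 0.5 to 1.5, limit read from the data, passing the limit was not always enough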
APOBEC3A inh: APOBEC3A ssDNA deaminase inhibitors, primary screen, selectivity assay for APOBEC3G inhibitor project, biochemical, FAM/TAMRA oligo cleavage fluorescence. DNA dC->dU-editing enzyme APOBEC-3A (Homo sapiens), P31941. recombinant A3A, FAM/TAMRA ssDNA deamination fluorescence. inhibition, % at 20 µM. 0.41% of 330,000 active. AID 493011, 2011;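 active = at least 40% inhibition at 20 µM here, with at most 30% in a related deaminase screen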
PfM18AAP inh: PfM18AAP inhibitors, malaria aminopeptidase, primary screen, biochemical, QFRET, recombinant enzyme. H-Glu-NHMec fluorogenic cleavage. inhibition, % at 7.35 µM. M18 aspartyl aminopeptidase (Plasmodium falciparum 3D7). 1.2% of 290,000 active. AID 1822, 2009;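 active = inhibition above the campaign mean inhibition over all tested compounds plus 3 SD, cut at about 28% in these data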
Hits are given with their value.

What do the screens show for `Cn1ccc(C(=O)N/N=C/c2cccnc2)n1`?
APOBEC3G inh: inactive; CR mimetic SO: inactive; ALR inh: inactive; NRP1-CendR mod: inactive; APOBEC3A inh: inactive; PfM18AAP inh: inactive

Results for O=C(O)c1ccccc1CSc1ccccn1 ?
APOBEC3G inh: inactive; CR mimetic SO: inactive; ALR inh: inactive; NRP1-CendR mod: 40; APOBEC3A inh: inactive; PfM18AAP inh: inactive

What do the screens show for `COc1ccc(NC2CCCN(C(=O)c3cc(C)nc4cc(F)ccc34)C2)cc1` (stereo not drawn)?
APOBEC3G inh: inactive; CR mimetic SO: inactive; ALR inh: 99; NRP1-CendR mod: inactive; APOBEC3A inh: inactive; PfM18AAP inh: inactive

Results for O=C(Nc1ccc(S(=O)(=O)N2CCOCC2)cc1)c1ccc([N+](=O)[O-])o1 ?
APOBEC3G inh: inactive; CR mimetic SO: inactive; ALR inh: inactive; NRP1-CendR mod: inactive; APOBEC3A inh: inactive; PfM18AAP inh: inactive

What do the screens show for `CNC(C)C(=O)NC(C(=O)N1CCCC1C(=O)Nc1ccc2[nH]ccc2c1)C(C)C` (stereo not drawn)?
NRP1-CendR mod: inactive

Results for Cc1cc(NC(=O)c2ccc(C#N)cc2)n(-c2ccccc2)n1 ?
APOBEC3G inh: inactive; CR mimetic SO: inactive; NRP1-CendR mod: inactive; APOBEC3A inh: inactive

Results for C[C@@H]1CC=C[C@H]2[C@H]1C(=O)N(Cc1ccccc1)[C@H]2c1ccc(-c2ccc(F)cc2)cc1F ?
APOBEC3G inh: inactive; CR mimetic SO: inactive; NRP1-CendR mod: inactive; APOBEC3A inh: inactive

What do the screens show for `COc1ccc(NC2CCCN(C(=O)c3c(C)noc3C)C2)cc1` (stereo not drawn)?
APOBEC3G inh: inactive; CR mimetic SO: inactive; ALR inh: 99; NRP1-CendR mod: inactive; APOBEC3A inh: inactive; PfM18AAP inh: inactive

What do the screens show for `CN(CC1CCCO1)S(=O)(=O)c1ccc(C(=O)Nc2ccccc2F)cc1` (stereo not drawn)?
APOBEC3G inh: inactive; CR mimetic SO: inactive; ALR inh: inactive; NRP1-CendR mod: inactive; APOBEC3A inh: inactive; PfM18AAP inh: inactive

How did CN(C)c1ccc(/C=N/NC(=O)C(=O)N2CCCCCC2)cc1 do in these assays?
APOBEC3G inh: inactive; CR mimetic SO: inactive; ALR inh: 99; NRP1-CendR mod: inactive; APOBEC3A inh: inactive; PfM18AAP inh: inactive

Results for O=C(NCc1ccccc1)C1CCC1 ?
APOBEC3G inh: inactive; CR mimetic SO: inactive; ALR inh: inactive; NRP1-CendR mod: 40.3; APOBEC3A inh: inactive; PfM18AAP inh: inactive

Results for O=C1C(Cl)=C(N2CCC(C(=O)O)CC2)C(=O)c2ccccc21 ?
APOBEC3G inh: inactive; CR mimetic SO: inactive; ALR inh: inactive; NRP1-CendR mod: 35; APOBEC3A inh: inactive; PfM18AAP inh: inactive

Results for Cc1cccc(C(=O)NCC(=O)NC(C)CCc2ccccc2)c1 (stereo not drawn) ?
APOBEC3G inh: inactive; CR mimetic SO: inactive; ALR inh: inactive; NRP1-CendR mod: inactive; APOBEC3A inh: inactive; PfM18AAP inh: inactive

Results for C/C=C(/C)C(=O)Nc1cccc(C2=NOC3(C2)C[C@@H](C(N)=O)N(C(=O)CC(c2ccccc2)c2ccccc2)C3)c1 (stereo partly drawn) ?
APOBEC3G inh: inactive; CR mimetic SO: inactive; ALR inh: inactive; NRP1-CendR mod: inactive; APOBEC3A inh: inactive

How did CCOc1cc(/C=C2\SC(=S)N(NS(=O)(=O)c3ccccc3)C2=O)ccc1O do in these assays?
APOBEC3G inh: inactive; CR mimetic SO: inactive; ALR inh: 99.1; NRP1-CendR mod: inactive; APOBEC3A inh: inactive; PfM18AAP inh: inactive

How did COc1ccc(C(=O)c2coc3c2C(=O)C(=O)c2ccccc2-3)cc1 do in these assays?
APOBEC3G inh: inactive; CR mimetic SO: inactive; ALR inh: inactive; NRP1-CendR mod: 25.2; APOBEC3A inh: inactive; PfM18AAP inh: inactive

How did Cc1ncc(CO)c(/C=N/Nc2cccc(Cl)n2)c1O do in these assays?
APOBEC3G inh: inactive; CR mimetic SO: inactive; ALR inh: 86.5; NRP1-CendR mod: inactive; APOBEC3A inh: inactive; PfM18AAP inh: inactive

How did Cc1c(P(=S)(c2ccccc2)c2ccccc2)[n+]2ccccc2n1CCc1ccccc1 do in these assays?
NRP1-CendR mod: inactive

How did O=C(Nc1ccccc1)c1ccc(S(=O)(=O)NCc2cccnc2)cc1 do in these assays?
APOBEC3G inh: inactive; CR mimetic SO: inactive; ALR inh: inactive; NRP1-CendR mod: inactive; APOBEC3A inh: inactive; PfM18AAP inh: inactive

How did O=[N+]([O-])c1ccc(S(=O)Cc2ccccc2)c([N+](=O)[O-])c1 (stereo not drawn) do in these assays?
NRP1-CendR mod: inactive

How did O=C(O)c1cccc(-n2c(/C=C/c3ccccc3)nc3ccccc3c2=O)c1 do in these assays?
APOBEC3G inh: inactive; CR mimetic SO: inactive; ALR inh: 78; NRP1-CendR mod: inactive; APOBEC3A inh: inactive; PfM18AAP inh: inactive

What do the screens show for `COCC(=O)c1[nH]c2ccccc2c1C`?
APOBEC3G inh: inactive; CR mimetic SO: inactive; ALR inh: 92; NRP1-CendR mod: inactive; APOBEC3A inh: inactive; PfM18AAP inh: inactive

What do the screens show for `O=C(NNC(=O)c1ccc(Br)s1)NC1CCCCC1`?
APOBEC3G inh: inactive; CR mimetic SO: inactive; ALR inh: inactive; NRP1-CendR mod: inactive; APOBEC3A inh: inactive; PfM18AAP inh: 28.4

What do the screens show for `CCCC(=O)NC(=S)Nc1cccc2c(O)cccc12`?
APOBEC3G inh: inactive; CR mimetic SO: inactive; ALR inh: 90.9; NRP1-CendR mod: inactive; APOBEC3A inh: inactive; PfM18AAP inh: inactive

Results for COc1cccc(C(=O)NCCS(=O)(=O)NC(C)CCc2ccccc2)c1 (stereo not drawn) ?
APOBEC3G inh: inactive; CR mimetic SO: inactive; ALR inh: inactive; NRP1-CendR mod: inactive; APOBEC3A inh: inactive

Results for CC(=O)c1[nH]c(C)c(C(=O)N2CCCC(Nc3ccc(C(C)C)cc3)C2)c1C (stereo not drawn) ?
APOBEC3G inh: inactive; NRP1-CendR mod: inactive; APOBEC3A inh: inactive; PfM18AAP inh: inactive

What do the screens show for `CCN(CC)c1ccc(NS(=O)(=O)c2cn(C)c(=O)n(C)c2=O)c(C)c1`?
APOBEC3G inh: inactive; CR mimetic SO: inactive; ALR inh: 99; NRP1-CendR mod: inactive; APOBEC3A inh: inactive; PfM18AAP inh: inactive

How did O=c1c(Cl)c(N2CCN(c3ccc(F)cc3)CC2)cnn1C12CC3CC(CC(C3)C1)C2 do in these assays?
APOBEC3G inh: inactive; CR mimetic SO: inactive; ALR inh: 77.1; NRP1-CendR mod: inactive; APOBEC3A inh: inactive; PfM18AAP inh: inactive

How did NS(=O)(=O)c1ccc(CCNC(=O)CN2CCN(S(=O)(=O)c3ccccc3F)CC2)cc1 do in these assays?
APOBEC3G inh: inactive; CR mimetic SO: inactive; ALR inh: inactive; NRP1-CendR mod: inactive; APOBEC3A inh: inactive
